# NRP1-CendR mod = modulators of CendR peptide binding to NRP-1, primary screen, biochemical, fluorescence polarization, uHTS; inhibition, % at 25 µM; FAM-RPARPAR peptide binding to NRP-1; 360,000 compounds, 0.85% hits;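 active = inhibition or corrected inhibition above about 18%, plus a signal ratio from 0.5 to 1.5, limit read from the data, passing the limit was not always enough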
# ATG4B inhibitor = ATG4B protease inhibitors, primary screen, biochemical, fluorescence, uHTS; ATG4B cleavage of LC3-PLA2, NBD-HPC fluorescence, 1 h; 340,000 compounds, 0.51% hits; inhibition, % at 8.33 µM; Cysteine protease ATG4B (Homo sapiens), Q9Y4P1; AID 504462, 2011; in the data active = inhibition above about 40%
# PKA-R1A activ = activators of PKA-R1A holoenzyme, primary screen, biochemical, fluorescence polarization, Cy5-IP20, bovine R1A, mouse PKAc. cAMP-dependent protein kinase type I-alpha regulatory subunit (Bos taurus) + …. PKA-R1A dissociation; scaled: DMSO 0%, 113 µM cGMP 100%. activation, % at 11.4 µM. 340,000 compounds, 0.083% hits;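 active = percent activation above the mean of all tested compounds plus 3 SD, cut at about 19% in these data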;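 also: higher means more PKAc released from R1A so a rise in polarization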
# PKA-R2B act = activators of PKA-R2B holoenzyme, primary screen, biochemical, fluorescence polarization, Cy5-IP20, human; cAMP-dependent protein kinase catalytic subunit beta (Homo sapiens) + cAMP-dependent …; 340,000 compounds, 0.079% hits; PKA-R2B holoenzyme dissociation; R2B truncated from residue 108, S112A mutant; 0% DMSO only, 100% 113 µM cGMP; AID 504700, 2011; activation, % at 11.4 µM;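 active = activation above a cutoff set at the mean over all compounds plus 3 SD, cut at about 18% in these data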;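 also: higher means more holoenzyme dissociation and a rise in polarization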
# Target sequence (P31323 whole entry, looked up, other chains not shown, the tested form may be a part): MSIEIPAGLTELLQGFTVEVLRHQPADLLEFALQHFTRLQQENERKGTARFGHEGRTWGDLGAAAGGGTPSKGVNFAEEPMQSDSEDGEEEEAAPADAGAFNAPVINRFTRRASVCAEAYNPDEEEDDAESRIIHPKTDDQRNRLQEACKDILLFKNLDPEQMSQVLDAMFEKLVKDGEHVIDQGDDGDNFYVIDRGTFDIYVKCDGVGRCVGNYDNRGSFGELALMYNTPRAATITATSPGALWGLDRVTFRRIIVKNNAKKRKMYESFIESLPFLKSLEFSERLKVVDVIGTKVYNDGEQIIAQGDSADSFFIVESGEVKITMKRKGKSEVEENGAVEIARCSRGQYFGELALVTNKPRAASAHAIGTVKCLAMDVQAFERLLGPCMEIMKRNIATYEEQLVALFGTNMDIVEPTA
# VLA-4 inh = inhibition in human VLA-4 binding assay, primary screen, VLA-4 allosteric modulator project, MLPCN library, flow cytometry, VLA-4 expressing cells; Integrin alpha-4 (Homo sapiens), P13612; ligand binding flow cytometry; inhibition, % (about 7 µM as worked out from the volumes in the protocol); 330,000 compounds, 0.2% hits; in the data active = inhibition above about 50%
# Starred values were filed as active, the others as inactive; · = not tested or not shown. Rows were chosen to be rich in hits. Some 1.6% of all compounds tested hit in one or more screens of this group.
SMILES,NRP1-CendR mod,ATG4B inhibitor,PKA-R1A activ,PKA-R2B act,VLA-4 inh
CC1=C(C(=O)OCC2CCCO2)C(c2ccc(C)cc2)C2=C(CCCC2=O)N1 (stereo not drawn),0,-5,-1,-2,3
CCOC(=O)N1CCN(C(=O)c2cc(COc3ccc(OC)cc3Cl)on2)CC1,25*,-1,-9,3,-5
CCOc1ccc(C(=O)NC(C(=O)NCCc2ccc(OC(F)F)cc2)C(C)C)cc1 (stereo not drawn),23*,-1,-10,-5,-8
COc1cccc(C(NC(C)=O)c2nc(-c3ccc(C)c(C)c3)cs2)c1 (stereo not drawn),34*,·,·,·,·
Cc1cc(NC(=O)c2ccc(S(=O)(=O)Nc3ccccc3)cc2)no1,27*,-7,-6,3,-12
CCOC(=O)N1CCc2c(sc3c2c(=O)n(-c2ccc(CC)cc2)c(=O)n3CC(=O)NCC2CCCO2)C1 (stereo not drawn),8,-10,0,-6,21
CCO[C@@H]1OC(C(=O)NCc2ccccc2)=C[C@H](c2coc3ccccc3c2=O)[C@H]1CCCO,20*,-7,-8,4,11
CCCC(c1nnnn1CC1CCCO1)N1CCN(c2nc3ccccc3s2)CC1 (stereo not drawn),-5,-13,-11,2,0
O=C1CCN(CCc2ccccc2)CCN1CCSc1ccc(Br)cc1,23*,6,-3,3,·
COc1ccc(OC)c(-c2nn(-c3ccccc3)cc2C(=O)NCC(c2ccco2)N2CCCC2)c1 (stereo not drawn),7,0,0,-3,5
CC(C)(C)c1nc(SCC(=O)NCc2ccco2)c2ccccc2n1,26*,8,-7,-4,-25
CCc1cc(C(=O)OC)c(NC(=O)CN2CCN(C(=O)c3ccco3)CC2)s1,26*,1,4,4,3
COc1ccc(S(=O)(=O)N2CCCC(C(=O)NCc3cccnc3)C2)cc1C (stereo not drawn),-10,·,-2,1,·
CN(C)c1ccc(NC(=O)CSc2nc3ccccc3c(=O)n2CC2CCCO2)cc1 (stereo not drawn),-4,-2,3,-5,4
CC(OC(=O)c1ccccc1)C(=O)NCc1ccco1 (stereo not drawn),3,-6,9,5,-2
CCOC(=O)CN(C(=O)CSc1nnc(-c2ccc(OC)c(OC)c2)o1)c1ccccc1,31*,2,10,6,3
CC(C)N1CCC(n2nccc2NC(=O)c2ccc3c(c2)OCO3)CC1,16,5,9,7,8
CC1(C(=O)NS(=O)(=O)c2ccccc2Cl)CCN1C(=O)CC1CCCCC1 (stereo not drawn),-1,·,·,·,·
CCOC(=O)[C@@H]1[C@H]2COc3ccccc3[C@H]2N2C(=O)N(c3ccc(C)cc3)C(=O)[C@]12C,3,2,-4,3,22
COc1cccc(-c2cc3nc(NCCN4CCCC4)n(C)c(=O)c3s2)c1,-3,·,·,·,·
COc1ccc(Cl)cc1NC(=O)Cn1c(=O)oc2ccccc21,-3,-2,6,7,0
CCOC(=O)C1=C(CC)Nc2ccccc2N=C1NC(=O)c1cc(C)on1,10,-6,-8,-9,0
Cc1ccc(S(=O)(=O)CCC(=O)OCc2cc(C)ccc2C)cc1,27*,4,-21,-13,8
Cc1ccc(C(=O)OCC(=O)c2ccc(Cl)s2)s1,34*,13,-7,1,17
Cn1c(=O)c2[nH]c(CCNC(=O)c3ccccc3)nc2n(C)c1=O,18*,-3,4,0,·
COC(=O)[C@@]12C[C@@H](CC(=O)NCCc3ccccc3OC)C(=O)N(Cc3ccccc3)C1=CCC(C)(C)C2,4,·,·,·,·
CCCCn1c(N)c(N(CCC(C)C)C(=O)c2c(CC)noc2C)c(=O)[nH]c1=O,17,·,-1,3,·
COCCNC(=O)/C(C#N)=C/c1ccc2c(c1)OCO2,35*,6,0,3,7
O=C(NC1CCCc2ccccc21)C1CCN(S(=O)(=O)c2ccccc2)CC1 (stereo not drawn),-4,16,-6,1,-15

# Screening data as filed in PubChem BioAssay.
